{"source": "PubChem BioAssay (Tox21)", "note": "Records with an inconclusive call do not appear. Values without a mark were called inactive. Calls come from the whole dose curve. % is set by controls: 0 for no effect and ±100 for the full control effect.", "data": [{"target": "Retinoic acid receptor RXR-alpha (Homo sapiens) (UniProt P19793)", "sequence (P19793 whole entry, looked up)": "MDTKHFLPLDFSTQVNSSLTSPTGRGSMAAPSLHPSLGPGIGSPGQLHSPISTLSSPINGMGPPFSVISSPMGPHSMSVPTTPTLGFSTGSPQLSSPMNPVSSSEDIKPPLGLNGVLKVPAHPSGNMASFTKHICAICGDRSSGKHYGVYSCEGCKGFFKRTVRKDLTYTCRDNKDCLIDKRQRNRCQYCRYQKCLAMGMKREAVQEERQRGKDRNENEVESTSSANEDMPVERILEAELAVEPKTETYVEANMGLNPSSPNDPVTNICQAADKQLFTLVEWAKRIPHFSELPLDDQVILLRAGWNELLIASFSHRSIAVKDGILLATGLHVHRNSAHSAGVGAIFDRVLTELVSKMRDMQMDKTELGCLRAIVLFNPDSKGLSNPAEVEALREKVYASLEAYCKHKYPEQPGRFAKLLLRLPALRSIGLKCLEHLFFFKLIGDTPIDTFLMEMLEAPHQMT", "assay": "qHTS assay to identify small molecule agonists of the RXR signaling pathway (AID 1159527); note: nearly all actives have a fitted effect of over 35% in size", "conditions": "HEK293T RXRa-UAS-bla, beta-lactamase ratio, 16 h; series mostly up to 76.8 µM; activation: at the top concentration", "source_text": "U.S. Tox21 Program National Center for Advancing Translational Sciences [NCATS] NIH Chemical Genomics Center [NCGC] U.S. Environmental Protection Agency [EPA] National Institutes of Environmental Health Sciences [NIEHS] National Toxicology Program [NTP] U.S. Food and Drug Administration [FDA] Tox21 Assay Overview: The Retinoid X receptor (RXR), a nuclear hormone receptor expressed in liver, spleen, placenta, epidermis, central nervous system. These receptors are able to form homo and heterodimers with other nuclear receptors and due to this heterodimerizing ability, RXR functions as master regulators producing diverse physiological effects. Three subtypes of RXR exist; alpha, beta and gamma. Retinoid X receptor alpha (RXR-alpha) has potential roles in metabolic signaling pathways, skin alopecia, dermal cysts, cardiac development, insulin sensitization etc. Therefore screening environmental chemicals on RXR-alpha signaling can be used for the studies focused on such therapeutic applications. For quantification of RXR-alpha ligands signaling, GeneBLAzer RXR alpha-UAS-bla HEK 293T (Life Technologies, Carlsbad, CA) cells containing a beta-lactamase reporter-gene under control of Retinoid X receptor-alpha response element were used to screen Tox21 10K library.\nTox21 Assay Protocol Summary: RXR-alpha HEK 293T cells were dispensed at 2,000 cells/6 uL of assay medium containing 2% charcoal-stripped FBS using a Multidrop Combi (ThermoFisher Scientific, Waltham, MA) dispenser. The assay was performed in black wall/clear-bottom 1536-well plates (Greiner Bio-One North America Inc. Monroe, NC). 9-cis retinoic acid was used as a positive control in the agonist mode screen. After the assay plates were incubated at 37 C and 5% CO2 for 5 hr, 23 nL of compounds dissolved in DMSO, positive controls or DMSO only were transferred to the assay plate by a Pintool station (Kalypsys, San Diego, CA). The assay plates were incubated at 37 C and 5% CO2 for 16 hr. One uL of LiveBLAzer B/G FRET substrate (Life Technologies) was added using a Flying Reagent Dispenser (Aurora Discovery, San Diego, CA) and the plates were incubated at room temperature for 2 hr. Fluorescence intensity (405 nm excitation, 460/530 nm emission) was measured using an Envision plate reader (PerkinElmer, Shelton, CT).", "values": [{"smiles": "C=CCCCCCCCCC(=O)OCC", "activation": "-9.11%"}, {"smiles": "CCOC(=O)COC(=O)c1ccccc1C(=O)OCC", "activation": "-0.778%"}, {"smiles": "CO[C@@]1(NC(=O)CSC[C@@H](N)C(=O)O)C(=O)N2C(C(=O)O)=C(CSc3nnnn3C)CS[C@@H]21", "activation": "1.61% [at 35.3 µM]"}, {"smiles": "CC1CCC(CO)CC1", "note": "(stereo not given)", "activation": "4.3%"}, {"smiles": "C[N+]1(CC2COC(c3ccccc3)(c3ccccc3)O2)CCCCC1", "note": "(stereo not given)", "activation": "-0.901% [at 15.8 µM]"}, {"smiles": "NC(=O)N1c2ccccc2CC(=O)c2ccccc21", "activation": "-16.4% [at 35.3 µM]"}, {"smiles": "CCNS(=O)(=O)c1ccc(C)cc1", "activation": "8.44%"}, {"smiles": "CC(C)C(=O)OC(=O)C(C)C", "activation": "-8.91%"}, {"smiles": "CC(=O)c1ccccc1[N+](=O)[O-]", "activation": "1.37%"}, {"smiles": "CCOC(=O)C(=O)CCCCCCl", "activation": "3.14% [at 35.3 µM]"}, {"smiles": "CC(=O)C1CCCCC1=O", "note": "(stereo not given)", "activation": "-3.77%"}, {"smiles": "Cc1cccc(C)c1NC(=O)CC12CCCN1CCC2", "activation": "10.9% [at 35.3 µM]"}, {"smiles": "CC[N+](C)(CC)CCOC(=O)C1c2ccccc2Oc2ccccc21", "activation": "12.6% [at 35.3 µM]"}, {"smiles": "C[C@@H]1C[C@H]2[C@@H]3C[C@H](F)C4=CC(=O)C(Cl)=C[C@]4(C)[C@@]3(F)[C@@H](O)C[C@]2(C)[C@@]1(O)C(=O)CO", "activation": "-11.2% [at 35.3 µM]"}, {"smiles": "Cc1ccnc(NS(=O)(=O)c2ccc(N)cc2)n1", "activation": "5.25% [at 35.3 µM]"}, {"smiles": "COc1ccc2cc1Oc1cc3c(cc1OC)CC[N+](C)(C)[C@H]3Cc1ccc(cc1)Oc1c(OC)c(OC)cc3c1[C@@H](C2)[N+](C)(C)CC3", "activation": "-1.72% [at 35.3 µM]"}, {"smiles": "CCCO[Si](OCCC)(OCCC)OCCC", "activation": "7%"}, {"smiles": "CCCc1nn(C)c2c(=O)[nH]c(-c3cc(S(=O)(=O)N4CCN(C)CC4)ccc3OCC)nc12", "activation": "-13.5% [at 35.3 µM]"}, {"smiles": "CCOC(=O)c1cnc2c(cnn2CC)c1NN=C(C)C", "activation": "-8.86% [at 35.3 µM]"}, {"smiles": "CCOc1ccccc1OCC", "activation": "-2.83%"}, {"smiles": "CCCc1ncc(C[n+]2ccccc2C)c(N)n1", "activation": "14% [at 35.3 µM]"}, {"smiles": "O=S(=O)(O)c1cccc2ccccc12", "activation": "10.3%"}, {"smiles": "O=C(O)c1cn(C2CC2)c2cc(N3CCNCC3)c(F)cc2c1=O", "activation": "11.2% [at 35.3 µM]"}, {"smiles": "CC(C)[C@H]1CC[C@@H](C)CC1=O", "activation": "10.8%"}, {"smiles": "Cc1ccc(C(=O)Nc2ccc(S(=O)(=O)O)c3cc(S(=O)(=O)O)cc(S(=O)(=O)O)c23)cc1NC(=O)c1cccc(NC(=O)Nc2cccc(C(=O)Nc3cc(C(=O)Nc4ccc(S(=O)(=O)O)c5cc(S(=O)(=O)O)cc(S(=O)(=O)O)c45)ccc3C)c2)c1", "activation": "-0.0733% [at 35.3 µM]"}, {"smiles": "CN(C)CCCCCCN(C)C", "activation": "2.96%"}, {"smiles": "CCCC[N+](C)(CCCC)CCCC", "activation": "7.33%"}, {"smiles": "CCOC(=O)c1ccccc1", "activation": "6.83%"}, {"smiles": "CCN1C=CN(C)C1C", "note": "(stereo not given)", "activation": "-2.69%"}, {"smiles": "CO[Si](C)(OC)c1ccccc1", "activation": "18%"}, {"smiles": "CCCCCC(=O)OCCc1ccccc1", "activation": "1.12%"}, {"smiles": "CCN(C=O)CC", "activation": "-18.2%"}, {"smiles": "COc1cc(-c2ccc(=O)[nH]n2)ccc1OC(F)F", "activation": "8.37% [at 35.3 µM]"}, {"smiles": "NC(=O)N[C@@H](CCC(=O)O)C(=O)O", "activation": "8.47% [at 35.3 µM]"}, {"smiles": "C1CCC2(CCCCO2)OC1", "activation": "-14.6%"}, {"smiles": "CC1=NN(c2cc(S(=O)(=O)O)ccc2Cl)C(=O)C1N=Nc1ccccc1", "note": "(stereo not given)", "activation": "-13%"}, {"smiles": "COc1cc(C)nc(-n2nc(C)cc2OC)n1", "activation": "-11% [at 35.3 µM]"}, {"smiles": "CCN(Cc1ccccc1)c1ccccc1", "activation": "-10.7%"}, {"smiles": "CC(=O)NC(=O)c1ccccc1O", "activation": "5.05% [at 35.3 µM]"}, {"smiles": "CC(C)=CCC/C(C)=C/C#N", "activation": "0.979%"}]}]}
